Structures are written as SMILES. Hit rate of the full screen: of about 270,000 compounds, about 5,800 (2.1%) were called active. A call without a number means that no potency is given here. Another 16% or so got no clear call; they are omitted. Calls come from the whole dose curve; as a rule, active = well fitted inhibition curve with a large enough effect; inconclusive = small, poorly fitted or top-dose-only effect; inactive = flat fitted curve, though single readings scatter. This excerpt belongs to a sample that is enriched for actives.
Potency is the fitted concentration of half-maximal effect.

Chain of Microtubule-associated protein tau (Homo sapiens) (P10636 561-689 P618L limits assumed): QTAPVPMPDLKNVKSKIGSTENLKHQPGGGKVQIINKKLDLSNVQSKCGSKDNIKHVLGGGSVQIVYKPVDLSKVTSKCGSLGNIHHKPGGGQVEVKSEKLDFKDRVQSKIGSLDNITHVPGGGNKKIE

In the test the target is Microtubule-associated protein tau (Homo sapiens) (UniProt P10636). Nature of the test: qHTS for Inhibitors of Tau Fibril Formation, Thioflavin T Binding. Note: nearly all actives have a fitted effect of over 55% in size. As to conditions: recombinant tau K18 P301L (four-repeat tau fragment), heparin-induced fibrillization, ThT fluorescence; series mostly up to 57.4 µM. The procedure, abridged:
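Tau K18 P301L fragment (15 uM unlabeled plus 0.24 uM Alexa 594-labeled) in 100 mM sodium acetate pH 7 with compound, fibrillization induced by 20 uM heparin for 6 hr at 37 C. Thioflavin T (30 uM) added, fluorescence read after 1 hr (ex 450, em 510 nm).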
For the molecule `COC(=O)CC1Oc2ccccc2-n2cc(-c3ccccc3)nc21` (stereo not given), the Potency result is “inactive”. As for `CC1CCCN(S(=O)(=O)c2ccc3[nH]c(=O)cc(C(=O)NCCc4ccc(Cl)cc4)c3c2)C1` (stereo not given), the Potency entry is “inactive”. As for `COc1ccc(/C=C/C(=O)c2cc(Br)ccc(=O)c2O)cc1`, the Potency was 4.47 µM (active). In the case of `O=C1CSC2(C(=O)N(Cc3ccccc3)c3ccccc32)N1c1cccc(F)c1` (stereo not given) it was “inactive”; in that of `Cc1ccccc1C(CC(=O)c1cccs1)C(C#N)C#N` (stereo not given), 25.1 µM (active); in that of `CSc1ccc(S(=O)(=O)NC2CCCCC2)cc1`, “inactive”. Consider `CN=c1scc(-c2cc(OC)ccc2OC)n1/N=C/c1c(C)[nH]c2ccccc12`, for which the Potency was 14.1 µM (active). Consider `CCOc1ccc(C(=O)N2CCN(CCc3ccccn3)CC2)cc1`, for which the Potency entry was “inactive”.

In the case of `COc1ccc(Cc2nc3ccc(C(=O)NCc4ccc(OC)cc4OC)cc3o2)cc1`, the Potency entry is “inactive”. Turning to `Cc1cc(/C=C2/C(=N)N3C(=NC2=O)SN=C3S(C)(=O)=O)c(C)n1-c1ccccc1`, the Potency entry is “inactive”. Consider `Cc1ccc(Cl)cc1N1CCN(S(=O)(=O)c2cc3[nH]c(=O)c(=O)[nH]c3cc2C)CC1`, for which the Potency entry was “inactive”. To `COc1cc(NC(=O)C2CCN(c3cnccn3)CC2)cc(OC)c1` belongs “inactive”; to `CC(C)(C)c1ccc(S(=O)(=O)Nc2ccc(O)c(Sc3nc4ccccc4s3)c2)cc1`, “inactive”. Take `Cc1cccn2c(=O)c(C(=O)NC(C)c3ccccc3)cnc12` (stereo not given): the Potency entry is “inactive”.

Regarding `COc1ccccc1CNC(=O)C(=O)NCC(c1ccco1)S(=O)(=O)c1ccc(F)cc1` (stereo not given), the Potency result is “inactive”.

As to `O=C(NNc1c2ccccc2nc2ccccc12)c1cc2ccccc2cc1O`, the Potency was 2 µM (active). Turning to `CC(C)Cn1c(=O)c2ccccc2n2c(-c3cccc(Cl)c3)nnc12`, the Potency result is “inactive”. Take `O=C(c1cccc(Br)c1)N1CCN(Cc2cc(=O)n3nc(-c4ccccc4)sc3n2)CC1`: the Potency result was “inactive”. As to `CN1c2ccc(Cl)cc2-c2nc(SCC(=O)Nc3cc(F)ccc3F)ncc2S1(=O)=O`, the Potency result was “inactive”. As for `CCOC(=O)c1cc2n(c1N)-c1ccccc1C2=O`, the Potency is 14.1 µM (active). Take `Cc1ccc(NC(=O)Cc2ccc(NC(=O)N3CCCCc4ccccc43)cc2)cc1`: the Potency entry is “inactive”. Turning to `Cc1ccc(OCC(=O)OCc2cc(=O)n3nc(C4CC4)sc3n2)cc1C`, the Potency entry was “inactive”. To `COc1ccc(Cl)cc1C(=O)NNC(=S)NC1CCCC1` belongs “inactive”; to `COc1ccc(/C=C(/CC(=O)Nc2ccc(C)cc2)c2nc3ccccc3s2)cc1`, “inactive”. Consider `CCC(=O)N1c2ccccc2CC1C(=O)N1CCN(c2cccc(OC)c2)CC1` (stereo not given), for which the Potency entry is “inactive”. Turning to `COc1cc(/C=N\Nc2nc(-c3cccs3)c(NC(C)=O)s2)ccc1O`, the Potency is 15.8 µM (active). On to `Cc1c(C(=O)N/N=C/c2ccccc2)[nH]c2c([N+](=O)[O-])cccc12`, for which the Potency entry was “inactive”. Take `Cc1ccc(-n2c(SCC(=O)Nc3cccc(F)c3)nc3c(oc4ccccc43)c2=O)cc1C`: the Potency entry is “inactive”. Consider `CCOc1ccccc1N=C1NC(=O)CS1`, for which the Potency result was “inactive”.

As to `O=C(NNc1ccccn1)c1ccc(Cl)nc1`, the Potency entry was “inactive”.

On to `Cn1c(=O)sc2cc(NS(=O)(=O)c3ccc(C(C)(C)C)cc3)ccc21`, for which the Potency entry is “inactive”. With `COc1ccc(NC(=O)CN2CCCN(Cc3ccccc3)S2(=O)=O)cc1`, the Potency result is “inactive”. To `CC(C)OCCCn1c(SCC(=O)c2ccccc2)nc2c(sc3ccccc32)c1=O` belongs “inactive”; to `O=C(CSc1ccc(/C=N/NC(=O)c2cccc(F)c2)o1)Nc1ccccc1`, “inactive”; to `Cn1c(=O)c2c(n3c4ccccc4nc13)NC(=O)CC2c1cccc(Cl)c1` (stereo not given), “inactive”. To `COc1ccc(Cl)cc1C(=O)NNC(=S)NC(=O)/C=C/c1ccco1` belongs 11.2 µM (active); to `Cc1ccc(CN2CCC(CNC(=O)c3cnn(-c4ccccc4Cl)c3C3CCN(C(=O)OC(C)(C)C)CC3)CC2)cc1`, “inactive”; to `CCCCCCC(=O)Nc1nc(C)c(-c2csc(Nc3cccc(OC)c3)n2)s1`, 7.94 µM (active).

Regarding `Cc1ccc(-c2nc(Cn3c(=O)cc(-c4ccccc4)c4c(C)nn(C)c43)c(C)o2)cc1`, the Potency result is “inactive”. On to `Cc1ccc(C)c(N2CCN(c3ccc4cc(S(=O)(=O)N5CCC(C)CC5)ccc4n3)CC2)c1`, for which the Potency entry is “inactive”.

In the case of `Cc1ccc(Cl)cc1NC(=O)C(C)n1nnc2sc(-c3ccccc3)cc2c1=O` (stereo not given), the Potency is 17.8 µM (active). Consider `CCCCOC(=O)/C(C#N)=C/c1ccc(-c2cccc(C(F)(F)F)c2)o1`, for which the Potency entry was “inactive”. Consider `CCOc1cccc(NC(=O)c2ccc(F)c(S(=O)(=O)N(CC)c3cccc(C)c3)c2)c1`, for which the Potency result is “inactive”. As to `CCCCc1nn2c(=O)cc(COC(=O)c3ccc(NC(=O)c4ccccc4C)cc3)nc2s1`, the Potency entry is “inactive”.

For the molecule `COc1ccccc1Nc1c2c(nc3ccc(NC(=O)/C=C/c4cc(OC)c(OC)c(OC)c4)cc13)CCCC2`, the Potency is 14.1 µM (active). In the case of `Cc1cc(-c2n[nH]c(=S)n2/N=C/c2ccco2)n[nH]1` it was “inactive”. In the case of `O=C(Nc1ccc(Br)cc1)c1ccc(Br)c(S(=O)(=O)NCc2ccccc2)c1`, the Potency entry is “inactive”. As to `Cc1c(N=Nc2ccc(N(C)C)cc2)c(=O)n(-c2ccccc2)n1C`, the Potency is 15.8 µM (active). To `C/C(=N\Nc1cccc(C(=O)O)c1)c1ccc2c(c1)Nc1ccccc1S2` belongs 5.01 µM (active). With `CCN1CCc2c(C#N)c(NCc3ccccc3)nc(NCCO)c2C1`, the Potency was 22.4 µM (active). Turning to `Cc1cc(OC(C)C(=O)Nc2sc3c(c2C(N)=O)CCCC3)ccc1Cl` (stereo not given), the Potency entry was “inactive”. Turning to `Cc1oc2ncnc(N3CCOCC3)c2c1C(=O)NCCc1ccccc1`, the Potency entry is “inactive”.

As for `CCN1CCC(N(Cc2ccc(F)cc2)C(=O)Nc2cc(C)ccc2C)CC1`, the Potency result is “inactive”. On to `CCc1nnc(NC(=O)c2nc3nccc(C)n3n2)s1`, for which the Potency result is “inactive”. As for `CC(C)(C)c1ccc(NC(=O)NCc2ccco2)cc1`, the Potency entry is “inactive”. Regarding `CC(C)c1ccc(Nc2nnc(SCC(=O)c3nnc(-c4ccccc4)o3)s2)cc1`, the Potency is 17.8 µM (active). In the case of `OCC(CO)(CO)NCc1ccc(-c2ccccc2)cc1`, the Potency entry was “inactive”. In the case of `COc1ccccc1CSc1ncc(-c2ccc([N+](=O)[O-])cc2)[nH]1` it was 14.1 µM (active); in that of `COc1ccccc1CNc1nccn(-c2ccc(F)cc2)c1=O`, “inactive”.

With `CCCC(=O)Nc1ccc(C(=O)N/N=C/c2ccc[nH]2)cc1`, the Potency is 15.8 µM (active). Regarding `O=C(NC(=S)Nc1cccc2c(O)cccc12)c1cccc(Br)c1`, the Potency was 12.6 µM (active). On to `Cc1ccc(/C=N/NC(=O)CSc2ccccn2)o1`, for which the Potency entry was “inactive”.

Turning to `O=C(Nc1cccc([N+](=O)[O-])c1)Nc1ccc(Cl)cn1`, the Potency entry was “inactive”. On to `CCn1c2ccccc2c2nnc(N3CCN(c4cc(C)ccc4C)CC3)nc21`, for which the Potency result is “inactive”.

Regarding `COc1ccc2c(c1)C(C)=CC(C)(C)N2C(=O)CNCc1ccc2c(c1)OCO2`, the Potency entry is “inactive”.

With `CCc1ccc(NC(=O)c2cc3c(=O)n(Cc4cccnc4)ccc3nc2C)cc1`, the Potency result is “inactive”. For `COc1ccc(C(=O)Nc2onc3c2CCCC3)cc1`, the Potency entry was “inactive”. Take `CCOc1ccccc1NC(=O)Cn1c(=O)n(Cc2ccccc2)c(=O)c2c(C)c(C(=O)N(C)C)sc21`: the Potency entry is “inactive”.

In the case of `Cc1ccc(Nc2ccc(C(N)=O)cc2[N+](=O)[O-])cc1`, the Potency result was “inactive”. Turning to `CCCCN(CC)CCCNC(=O)c1nn(C)c2c1CSc1ccccc1-2`, the Potency entry is “inactive”. To `CC(=O)c1ccc(NC(=O)CSc2nc(-c3ccccc3F)nc3c2c(=O)n(C)c(=O)n3C)cc1` belongs “inactive”. With `CCSC1=C(C#N)C(=O)n2c1cc1c2CCCC1`, the Potency was 25.1 µM (active). Consider `Nc1ccc(N=Nc2ccccc2Cl)c(N)n1`, for which the Potency was 2 µM (active).

As to `Cc1ccc(S(=O)(=O)n2nc(C)c(S(=O)(=O)N3CCCCCC3)c2C)cc1`, the Potency entry is “inactive”. On to `COCCNc1ncnc2c1c(-c1ccccc1)cn2-c1ccc(C)c(Cl)c1`, for which the Potency entry was “inactive”. `CC(=O)NCCC(=O)Nc1cc(S(=O)(=O)N2CCOCC2)ccc1N1CCOCC1`: the Potency result is “inactive”.

As to `Cc1ccccc1OCCOc1ccc([N+](=O)[O-])cc1/C=N/n1cnnc1`, the Potency entry was “inactive”. For the molecule `Nc1[nH][nH]c(=O)c1N=Nc1ccc2c(c1)OCO2`, the Potency is 11.2 µM (active). To `Cc1cccc(C)c1NC(=O)CSc1ccc([N+](=O)[O-])cn1` belongs “inactive”; to `Cc1cccc(CC(=O)Nc2cccc(-c3cn4cccnc4n3)c2)c1`, “inactive”. Consider `COc1ccc(S(=O)(=O)N2CCOCC2)cc1C(=O)Nc1nc2ccccc2s1`, for which the Potency result was “inactive”.

As to `COc1cccc(NC(=O)c2ccc3nc(CCc4ccccc4)oc3c2)c1`, the Potency result was “inactive”. To `COc1ccc(CNC(=O)C2=Cc3cccc(OC)c3OC2)cc1OC` belongs “inactive”; to `Oc1ccccc1N1CCN(C(=S)NCc2ccccc2)CC1`, “inactive”. For the molecule `COc1ccc(NC(=O)c2cc3cc(C)ccc3n2C)cc1`, the Potency entry is “inactive”. For the molecule `Cc1ccc(C2C3=C(Nc4[nH]n(-c5ccccc5)c(=O)c42)c2ccccc2C3=O)cc1` (stereo not given), the Potency was 7.94 µM (active).

`COc1ccc(S(=O)(=O)Nc2ccc(O)c(Sc3nc4ccccc4s3)c2)cc1`: the Potency result was “inactive”. Take `COC(=O)CSc1nc(C)c2ccc(OC)cc2n1`: the Potency result is “inactive”. Regarding `CN(C)c1ccc(-n2cccc2/C=C2/SC(=Nc3ccc(F)cc3)NC2=O)cc1`, the Potency entry is “inactive”. As for `COc1cc(-c2noc(-c3ccc(N4CCCC4)c([N+](=O)[O-])c3)n2)cc(OC)c1OC`, the Potency entry is “inactive”. In the case of `CCCc1nn2c(=O)cc(COC(=O)c3ccc(NC(=O)COc4ccc(F)cc4)cc3)nc2s1` it was “inactive”. On to `CCc1ccc(NC(=O)CCS(=O)(=O)c2cc3c(cc2Cl)NC(=O)CO3)cc1`, for which the Potency entry is “inactive”.

With `O=C(Nc1ccc(F)cc1)N1CCN(c2ccc(F)cc2)CC1`, the Potency result is “inactive”. Regarding `CC1CCCCN1CCCNC(=O)Cn1ncc2c([nH]c3ccccc32)c1=O` (stereo not given), the Potency result was “inactive”. Consider `Cc1ccc(NC(=O)c2oc3ccccc3c2NC(=O)Cc2cccs2)cc1`, for which the Potency result was “inactive”. To `CC(C)CNc1ncnc2c1nnn2C` belongs “inactive”; to `CCOC(=O)c1cc(-c2ccccc2)n(CCC(=O)Nc2ccccc2CC)c1C`, “inactive”; to `COCCN(Cc1ccco1)C(=O)Cn1ncc2c([nH]c3ccccc32)c1=O`, “inactive”.

With `Cc1cc(C(=O)N/N=C/c2ccc(O)c([N+](=O)[O-])c2)c(C)n1-c1ccc(F)cc1`, the Potency was 14.1 µM (active). As for `O=c1c(=O)n(Cc2c(F)cccc2Cl)ccn1Cc1ccccc1`, the Potency entry was “inactive”.

The values are drawn from PubChem BioAssay AID1460 (National Center for Advancing Translational Sciences (NCATS), 2008).
